Nrf2 ARE act: qHTS of Nrf2 Activators | AREc32 ARE-luciferase reporter (MCF7-derived line), luminescence, 24 h | Potency, µM (highest dose often 46.1 µM), for inactives: at the highest dose activation, hits mostly activators | 410,000 tested, 0.31% active | AID 624171, 2012; note: potency is the fitted concentration of half-maximal effect; % of control where 0% means no effect; nearly all actives have a fitted effect of over 65% in size
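Quantitative high-throughput format: AREc32 reporter cells, 1000 per well, received compound by pin transfer and were incubated 24 hr at 37 deg C, 5% CO2, before Steady-Glo luminescence detection.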
miR-21 reporter: qHTS Assay for Modulators of miRNAs and/orActivators of miR-21; HeLa miR-21 FLuc reporter, luciferase, 48 h; Potency, µM (top dose mostly 38.3 µM), for inactives: at the top dose activity change, positive = activation, most hits filed as activators; 340,000 tested, under 10 active; AID 2288, 2010;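 note: % of control where 0% means no effect; miR-21 action dims this reporter so a rising signal means less miR-21 action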
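HeLa cells endogenously expressing miR-21, stably carrying CMV-driven firefly luciferase with a downstream miR-21 binding site, 2000 cells/well. Titrations up to approximately 40 uM, 48 hours; luciferase luminescence read.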
Nrf2 block: Nrf2 qHTS screen for inhibitors; A549 ARE-Fluc reporter, luciferase luminescence, 18-24 h; Potency, µM (titrated, usually from 46 µM), for inactives: top-dose activity change, negative = inhibition, actives largely listed as inhibitors; 360,000 tested, 2.1% active; note: potency is the fitted concentration of half-maximal effect; % is set by controls: 0 for no effect and ±100 for the full control effect; nearly all actives have a fitted effect of over 60% in size
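In this cell-based qHTS, ARE-driven firefly luciferase in A549 cells reports Nrf2 activity; the luminescent signal after BugLite lysis is the measured value, with a prior CellTiter-Fluor read for cell health.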
PI4K2A block: qHTS for small molecular inhibitors of PI4K2A; Phosphatidylinositol 4-kinase type 2-alpha (Homo sapiens), Q9BTU6; activity change, negative = inhibition, % at 76.9 µM; purified PI4K2A, ADP-Glo luminescence, 1 h; stronger effect = lower value; 420,000 tested, 0.13% active; in the data active = activity change below about -50%; inconclusive = mostly about -30% to -49%;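 note: -100% = wells without enzyme as full effect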
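PI4K2A activity was measured by ADP-Glo luminescence: enzyme (4 ug/mL stock) and phosphatidylinositol (1.2 mM stock) in Tris pH 7.5/MgCl2/EGTA/Triton X-100 buffer were reacted with ATP (300 microM stock) for one hour at ambient temperature.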
A549 tox: Nrf2 qHTS screen for inhibitors: counterscreen for cytotoxicity | A549 ARE-Fluc cells, CellTiter-Fluor viability, 18-24 h | Potency, µM (titrated, usually from 46 µM), without a hit: at the highest dose activity change, negative = cytotoxicity, usual class: inhibitors | 390,000 tested, 0.16% active | AID 504648, 2011; note: potency is the fitted concentration of half-maximal effect; % is set by controls: 0 for no effect and ±100 for the full control effect
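Cytotoxicity counterscreen: CellTiter-Fluor fluorescence was measured in A549 ARE_Fluc cells after 18-24 h of compound exposure in a concentration series. The subsequent BugLite luminescent read reports ARE-luciferase activity.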
GALK inhibitor: qHTS Assay for Inhibitors of Human Galactokinase (GALK); P51570; Purified GALK, Kinase-Glo residual ATP luminescence; Potency, µM (doses to about 57.5 µM), inactives show at the top dose activity change, negative = inhibition, usual class: inhibitors; 270,000 tested, 0.007% active; note: potency is the fitted concentration of half-maximal effect; % is set by controls: 0 for no effect and ±100 for the full control effect
Target sequence (P51570 whole entry, looked up): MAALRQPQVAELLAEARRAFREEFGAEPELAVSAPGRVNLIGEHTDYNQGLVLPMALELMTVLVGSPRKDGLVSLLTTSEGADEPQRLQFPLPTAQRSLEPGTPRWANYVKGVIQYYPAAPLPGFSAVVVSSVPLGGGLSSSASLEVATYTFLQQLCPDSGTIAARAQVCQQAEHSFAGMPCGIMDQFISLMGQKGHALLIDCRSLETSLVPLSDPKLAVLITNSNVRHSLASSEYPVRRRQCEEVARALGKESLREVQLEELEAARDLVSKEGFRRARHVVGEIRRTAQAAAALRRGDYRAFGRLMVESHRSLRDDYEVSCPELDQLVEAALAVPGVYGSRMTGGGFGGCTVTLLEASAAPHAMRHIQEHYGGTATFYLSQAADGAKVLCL
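Kinase-Glo Plus luminescence measured ATP left after a 1 h room-temperature reaction. The reaction used 5 nM GALK, 100 uM galactose and 35 uM ATP at pH 8.0 (20 mM HEPES, 5 mM MgCl2, 60 mM NaCl, 1 mM DTT, 0.01% BSA).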
Starred values were filed as active, the others as inactive; ? = inconclusive; / = no result given. An excerpt weighted towards active compounds, which were near 2.2% of everything screened. Unless noted, calls come from the whole dose curve; as a rule, active = well fitted curve in the direction sought with a large enough effect; inconclusive = small, poorly fitted or top-dose-only effect, or another doubt; inactive = no such curve, though single readings can be large; an effect the other way counts as inactive or inconclusive.

SMILES | Nrf2 ARE act | miR-21 reporter | Nrf2 block | PI4K2A block | A549 tox | GALK inhibitor
COc1ccc(-c2nc(-c3ccccc3)c(-c3ccc(O)cc3)[nH]2)cc1 | -3% | 16% | ? | 0 | -9% | /
O=C(CNC(=O)c1ccccc1Cl)OC(C(=O)Nc1cc(C(F)(F)F)ccc1Cl)c1ccccc1 (stereo unspecified) | / | / | -41% | / | 2% | /
O=C(c1ccc(CSc2nc3ccncc3n2Cc2cccc(F)c2)cc1)N1CCCCC1 | 0% | 14% | 23µM* | -2 | -12% | /
Clc1ccc(-c2csc(N/N=C/c3cccnc3)n2)c(Cl)c1 | 5% | -2% | 13µM* | -5 | 2% | -1%
Cc1ccc(-c2nn3c(C)nnc3s2)cc1NC(=O)c1ccc(-c2cccc(Cl)c2)o1 | 0% | -14% | 15µM* | -6 | -13% | 2%
Cc1ccc(S(=O)(=O)N(C)C)cc1NC(=O)C(C)NC(C)c1cccs1 (stereo unspecified) | 0% | 0% | ? | 1 | 9% | 6%
Oc1ccccc1Oc1c(F)c(F)nc(N2CCCC2)c1F | 2% | -5% | 13% | 1 | 1% | 1%
Cc1cccc(NC(=O)C2CCCN(c3nnc(-n4cccc4)s3)C2)c1C (stereo unspecified) | / | / | / | 0 | / | /
CCN1CCCCC(NC(=O)c2ccccc2)C1=O (stereo unspecified) | / | / | / | 3 | / | /
Cc1nc(NC(=O)c2ccccc2)sc1-c1csc(NCCc2ccccc2)n1 | 3% | 9% | ? | -21 | -15% | 4%
O=C(NC1CCCCN(Cc2ccc(OC(F)(F)F)cc2)C1=O)c1cccc(C(F)(F)F)c1 (stereo unspecified) | / | / | / | -2 | / | /
CCN(CC)C(=O)N1CCN(C)CC1 | 0% | -3% | 13µM* | 0 | 16% | 5%
CCOC(=O)c1ccc(NC(=O)CCc2nc(-c3ccccc3Cl)no2)cc1 | 0% | 18% | 16µM* | -3 | -19% | 5%
CCOc1ccc(-n2c(SCC(=O)Nc3cccc4ccccc34)nnc2-c2ccncc2)cc1 | / | / | / | -2 | / | /
COc1ccc(NC(=O)c2cc3c(-c4ccccc4F)nn(C)c3s2)c(OC)c1 | -1% | -1% | ? | -2 | 1% | /
CC1CCN(c2ncnc3c2cnn3Cc2ccc(Cl)cc2)CC1 | 2% | -11% | ? | 2 | -7% | 1%
Cc1ccc(-n2nnnc2Sc2ccc(S(=O)(=O)NCCN(C)C)cc2[N+](=O)[O-])cc1 | ? | ? | 10µM* | -5 | 6.5µM* | -3%
CCOc1ccc(NC(=NCc2ccc3c(c2)OCO3)SC2CC(=O)N(c3ccccc3)C2=O)cc1 (stereo unspecified) | -1% | -2% | -14% | 2 | -9% | -3%
CC(=O)OCC(=O)[C@@]1(O)CC[C@H]2[C@@H]3CCC4=CC(=O)C=C[C@]4(C)[C@@]3(F)[C@@H](O)C[C@@]21C | -1% | / | 0.029µM* | -3 | -5% | /
COc1ccc(-c2cc(C)no2)cc1S(=O)(=O)N1CCN(c2ccccn2)CC1 | 0% | -7% | 18µM* | 0 | -6% | 1%
COC(=O)[C@@H]1C[C@@]2(c3ccccc3)c3ccccc3N(S(=O)(=O)c3ccccc3)[C@H]2N1C(=O)CNC1CCCCC1 | / | / | / | -3 | / | /
CCN(CC)S(=O)(=O)c1ccc(NC2CCCc3ccccc32)nc1 (stereo unspecified) | 1% | -8% | 15µM* | -3 | -13% | -5%
CC(NC(=O)COC(=O)CCc1ccccc1)c1ccccc1 (stereo unspecified) | 0% | 1% | ? | 2 | 23µM* | 2%
Cc1ccc(C)c(N2CCN(CCCNC(=O)c3cnn(-c4ccc(F)cc4)c3C3CCN(C(=O)OC(C)(C)C)CC3)CC2)c1 | 0% | -1% | ? | 0 | 18µM* | /
Cc1ccc(C)c(N2CCN(C(=O)c3cnn(C(C)(C)C)c3C3CCN(C(=O)OC(C)(C)C)CC3)CC2)c1 | 0% | 25% | 21µM* | -3 | -26% | /
C/C(=N\Nc1nc(C)cc(-c2ccccc2)n1)c1cccc(N)c1 | 2% | 12% | 21µM* | -2 | -4% | 4%

Assay outcomes deposited in PubChem by National Center for Advancing Translational Sciences (NCATS).
